Marburg entry inh – Marburg virus entry inhibition. Marburg virus pseudotyped entry inhibition, cell reporter. Potency, µM (top dose mostly 37.8 µM), hits mostly inhibitors. 1.8% of 300,000 active. AID 540276; calls by dose curve; tested in HEK293 cells
VACV mCherry inh – vaccinia inhibition (mCherry reporter). 0.63% of 310,000 active. Potency, µM (highest dose often 36.5 µM), usual class: inhibitors. Vaccinia virus mCherry reporter infection, fluorescence; calls by dose curve; tested in A549 cells; further: nearly all actives have a fitted effect of over 35% in size
VACV Venus inh – inhibitors of vaccinia virus (Venus reporter); Vaccinia virus Venus reporter expression, fluorescence; Potency, µM (doses to about 36.5 µM), usual class: inhibitors; 0.46% of 330,000 active; calls by dose curve; tested in A549 cells; further: nearly all actives have a fitted effect of over 30% in size
FMDV antiviral – foot and mouth disease virus antiviral activity; FMDV antiviral cell-based qHTS; Potency, µM (series often up to 57.9 µM), usual class: inhibitors; 1.2% of 410,000 active; AID 1159524; calls by dose curve; tested in HEK293T cells; further: read-out not given here; nearly all actives have a fitted effect of over 45% in size
HCMV antiviral – human cytomegalovirus inhibition; activity change, negative = inhibition, % at 57.5 µM; HFF cells, HCMV-luciferase reporter, 72 h; stronger effect = lower value; 4.5% of 410,000 active; in the data active means activity change below about -60%; inconclusive means no clear call, values can overlap the other calls; inactive means above about -39%
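Compounds were evaluated in HFFs infected with an HCMV luciferase reporter virus (MOI 1 PFU/cell). Luciferase in lysates collected 72 h post infection served as the replication measure.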
Lassa entry inh – Lassa virus entry inhibition; Lassa virus pseudotype entry inhibition, cell reporter; Potency, µM (doses to about 37.9 µM), usual class: inhibitors; 1.2% of 300,000 active; AID 540256; calls by dose curve; tested in HEK293 cells; further: nearly all actives have a fitted effect of over 50% in size
Numbers stand for hits; - = inactive; ? = inconclusive; . = no result given; + = active, no number. This is a sample that favours compounds with a hit; in the whole collection about 6.5% have one here.

SMILES	Marburg entry inh	VACV mCherry inh	VACV Venus inh	FMDV antiviral	HCMV antiviral	Lassa entry inh
O=C(Nc1ccc2c(c1)C(=O)OC2)c1ccccc1Cl	?	-	-	-	-91	-
CCc1ccc(S(=O)(=O)NCc2nc(N3CCCC3)c3cccc(C)c3n2)cc1	.	-	-	-	.	.
Cc1ccsc1/C=C/c1ccc2ccccc2n1	?	-	-	-	-	13µM
FC(F)(F)c1nnc2c(Sc3ccccn3)nc3ccccc3n12	-	.	.	-	-	-
O=C(NNC(=O)c1ccccc1OCc1ccc(F)cc1)c1ccccc1O	?	?	?	-	-94.8	?
COc1ccccc1-c1cc(C(F)(F)F)nc(S(=O)(=O)CCCC(=O)NCc2ccc(F)cc2)n1	?	?	-	14.1µM	-98.8	?
O=C(NCCc1ccccc1)c1ccc(CSc2nc3cccnc3n2Cc2ccccc2)cc1	.	-	-	-	-	-
CCc1cccc2c(C(O)(c3c[nH]c4c(CC)cccc34)c3c[nH]c4c(CC)cccc34)c[nH]c12	.	-	-	.	.	.
O=C(C[n+]1cccc2cc(Cl)ccc21)c1ccc2ccccc2c1	.	?	-	.	.	.
Cc1ccc(NC(CNS(=O)(=O)c2ccc(Cl)cc2)c2ccccc2)cc1 (stereo unspecified)	?	-	?	-	-80	?
Cc1sc2ncnc(SCC(=O)N3CCC(c4noc5ccc(F)cc45)CC3)c2c1C	-	-	-	-	-	-
C[C@@H]1CN([C@@H](C)CO)C(=O)c2cc(NC(=O)Nc3ccc(F)cc3)ccc2O[C@@H]1CN(C)Cc1ccc(Oc2ccccc2)cc1	.	?	10µM	-	-	.
Cc1cc(C)cc(NS(=O)(=O)c2ccc(NC(=S)NC(=O)c3ccc(Br)o3)cc2)c1	16µM	.	?	-	-76	-
Cc1noc(C)c1-c1ccc2ncnc(NCc3cccnc3)c2c1	.	.	.	-	.	.
Cc1ccc(C)c(S(=O)(=O)c2nnn3c2nc(Nc2ccc(F)c(Cl)c2)c2sccc23)c1	.	?	?	-	-	-
C=CC[C@H](CC(=O)N(CCO)Cc1ccccc1)C(=O)N[C@H](COC(=O)[C@@H](CC=C)CC(=O)OC(C)(C)C)Cc1c[nH]c2ccccc12	.	?	11.2µM	-	-	.
CCC(C)CN1C(=O)NC(c2ccccc2)C(C(=O)OC)=C1C (stereo unspecified)	-	.	.	.	.	?
COc1ccc2c(c1)CCc1c(C(=O)Nc3c(C)nn(Cc4ccccc4Cl)c3C)noc1-2	?	-	-	-	?	-
COc1cc(NC(=O)COC(=O)/C=C/c2ccccc2Cl)cc(OC)c1	-	-	-	-	-103	?
CCN1CCN(CCNC(=O)c2ccc(/C=C3/Sc4ccccc4N(Cc4cccc(Cl)c4)C3=O)cc2)CC1	?	-	?	-	-103.3	?
COC(=O)c1ccccc1NC(=O)Cn1nnc2sc(-c3ccccc3)cc2c1=O	-	-	-	-	-	-
CCCCNC(=O)N1CCN(c2ccnc3cc(Cl)ccc23)CC1	?	-	-	32µM	.	-
CCSc1nnc2c(n1)OC(c1sccc1C)N(C(C)=O)c1ccccc1-2 (stereo unspecified)	-	-	-	-	-60.1	-
COc1ccc(NC(=O)CSc2ccc(-c3ccco3)nn2)cc1OC	-	-	-	?	-	-
COc1cc(/C=C2/C(=O)c3cccc([N+](=O)[O-])c3C2=O)c(Br)cc1O	?	-	-	3.5µM	-	-
SMILES	Marburg entry inh	VACV mCherry inh	VACV Venus inh	FMDV antiviral	HCMV antiviral	Lassa entry inh
N#C/C(=C\c1c(Oc2ccc(Cl)cc2)nc2ccccn2c1=O)C(=O)NC1CCS(=O)(=O)C1 (stereo unspecified)	?	-	-	20µM	-	3.5µM
Cc1cc(C)n(-c2ccc(NC(=O)C3CCN(Cc4cnc(C)s4)CC3)cc2)n1	-	-	-	-	-60	-
COc1ccc(C2=Nc3ccc(OC(F)(F)F)cc3NC(c3cccnc3)=N2)cc1	-	-	-	-	-	-
CCc1ccc(NC(=O)C2CCN(S(=O)(=O)c3cnc[nH]3)CC2)cc1	.	.	.	-	+	.
CC(C)Oc1cc(F)ccc1-c1cc(C(=O)Nc2cccc(C(F)(F)F)c2)[nH]n1	.	-	-	?	-64	.
O=C(COC(=O)c1cccc2c1C(=O)c1ccccc1C2=O)NC1CCCCC1	?	-	?	?	?	?
C[C@H](CO)N1C[C@H](C)[C@H](CN(C)S(=O)(=O)c2cccs2)Oc2ccc(NC(=O)Nc3ccc4c(c3)OCO4)cc2CC1=O	.	-	?	-	-69	.
C/C=C(/C)C(=O)O[C@H]1C(C)=C2[C@H]([C@@H]1OC(=O)CCCCCCC)[C@@](C)(OC(C)=O)C[C@H](OC(=O)CCC)[C@@]1(O)[C@H]2OC(=O)[C@@]1(C)O	0.15µM	-	-	-	.	0.33µM
c1cc2c(cc1Cc1cncc(Cc3ccc4c(c3)OCO4)c1)OCO2	.	-	-	.	.	.

High-throughput results as filed in PubChem.
